This passage reports z-score and composite z-score results from PubChem BioAssay.

The structures appear in SMILES notation. Activity calls are given as the source filed them. Unless noted, the rule behind the calls is not given here.

The nature of test [1]: resazurin metabolic signal in HepG2 cells – cell-based, resazurin fluorescence, 24 h, PK04 Diversity Set, profiling panel (AID 1172). The note with it: HepG2 viability, higher = more signal.
Test [2] is described as follows: budding yeast growth changes without added modifier – OD600, strain BY4716, 24 h, basal condition, primary screen (AID 1173). The note with it: S. cerevisiae BY4716 growth, OD600, 24 h; higher = more signal, called active from +8 up or from −8 down.
A short description of test [3]: viability profiling in MM1S myeloma cells – cell-based, resazurin fluorescence, basal, 24 h, PK04 Diversity Set, profiling panel (AID 1174).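 Note: MM1S multiple myeloma cell line.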 To be noted: higher = more signal, called active from +8 up or from −8 down.
The target in test [4] is Dihydroorotate dehydrogenase (quinone), mitochondrial (Plasmodium falciparum (isolate 3D7)) (UniProt Q08210). As to the kind of experiment: inhibition of P. falciparum DHODH – biochemical, C-terminal His tag, absorbance 600 nm, primary screen (AID 1175).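 Note: recombinant parasite enzyme with a five histidine tag at its C terminus.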 The note with it: PfDHODH enzyme, DCIP absorbance 600 nm; higher = more signal, called active from +8 up or from −8 down.

A short description of test [5]: inhibition of PAO1 biofilm formation – strain PAO1, LB-PBS medium, absorbance 600 nm, primary screen (AID 1176). To be noted: P. aeruginosa PAO1 growth/biofilm, A600, 12 h; higher = more signal.
Test [6] can be described thus: growth modulation of vineyard yeast isolate – strain RM11-1a, OD600, basal, 24 h, primary screen (AID 1177).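 Note: cultures grown under basal conditions with no added stressor.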 To be noted: S. cerevisiae RM11-1a growth, OD600, 24 h; higher = more signal, called active from +8 up or from −8 down.
Test [7] is described as follows: growth of efflux-deficient E. coli DRC39 – strain DRC39, OD650, 24 h, E. coli filamentation inducers, primary screen (AID 1178).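 Note: growth measured as culture turbidity by optical density at 650 nm.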 To be noted: E. coli DRC39 acrAB, higher = more signal, called active from +8 up or from −8 down.
A short description of test [8]: growth of efflux-deficient E. coli DRC39 – strain DRC39, OD650, 48 h, E. coli filamentation inducers, primary screen (AID 1179).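 Note: screen aims at cell division blockers that make cells filament.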 To be noted: E. coli DRC39 delta-acrAB growth, higher = more signal, called active from +8 up or from −8 down.
The nature of test [9]: viability profiling in RPMI8226 myeloma cells – cell-based, resazurin fluorescence, basal, 24 h, PK04 Diversity Set, profiling panel (AID 1180).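 Note: RPMI8826 multiple myeloma cell line at 5000 cells per well.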 The note with it: higher = more signal.
The target of test [10] is E3 ubiquitin-protein ligase XIAP (Homo sapiens) (UniProt P98170). As to the kind of experiment: small molecules binding XIAP protein – biophysical, small-molecule microarray, fluorescence 635 nm, primary screen (AID 1181).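 Note: score merges 667 nm emission and signal to noise over triplicate slides.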 The note with it: higher = more signal.
Test [11] has as its system XIP peptide (Xip251-270) binding. Briefly: XIP fragment 251-270 binding compounds – biochemical, small-molecule microarray, fluorescence 635/667 nm, 0.1 µg/mL protein, primary screen (AID 1182). To be noted: fluorescent protein binding, 635 nm, higher = more signal, called active from +8 up or from −8 down.
Test [12] deals with XIP peptide (Xip251-270). Briefly: compounds binding XIP fragment 251-270 – biochemical, small-molecule microarray, fluorescence 635/667 nm, 0.5 µg/mL protein, primary screen (AID 1183). The note with it: fluorescence 635 nm, higher = more signal.
Test [13] can be described thus: blood-stage malaria parasite viability loss – strain 3D7, DAPI fluorescence, 100 nL, primary screen (AID 1184).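 Note: parasites grown inside human red blood cells in medium with human serum.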 The note with it: P. falciparum 3D7 growth, 3 d, higher = more signal.
In test [14] the target is Homeobox protein Hox-A13 (Mus musculus) (UniProt Q62424). Briefly: disruptors of Hoxa13 oligonucleotide interaction – biochemical, fluorescence polarization, labeled oligonucleotide, primary screen (AID 1185). The note with it: Hoxa13:DNA binding, 15 min, higher = more signal, called active from +8 up or from −8 down.
Test [15] is described as follows: blockers of DNA damage checkpoint Chk1 activation – imaging, HeLa, hydroxyurea, phospho-Chk1 antibody, percent positive cells, primary screen (AID 1186). The note with it: hydroxyurea-induced phospho-Chk1 immunofluorescence imaging, higher = more signal.
Test [16] is described as follows: blockers of DNA damage checkpoint Chk1 activation – imaging, HeLa, hydroxyurea, phospho-Chk1 nuclear intensity, primary screen (AID 1187). To be noted: hydroxyurea-induced phospho-Chk1 immunofluorescence imaging, higher = more signal.

Homeobox protein Hox-A13 (Mus musculus), sequence (Q62424 whole entry, looked up): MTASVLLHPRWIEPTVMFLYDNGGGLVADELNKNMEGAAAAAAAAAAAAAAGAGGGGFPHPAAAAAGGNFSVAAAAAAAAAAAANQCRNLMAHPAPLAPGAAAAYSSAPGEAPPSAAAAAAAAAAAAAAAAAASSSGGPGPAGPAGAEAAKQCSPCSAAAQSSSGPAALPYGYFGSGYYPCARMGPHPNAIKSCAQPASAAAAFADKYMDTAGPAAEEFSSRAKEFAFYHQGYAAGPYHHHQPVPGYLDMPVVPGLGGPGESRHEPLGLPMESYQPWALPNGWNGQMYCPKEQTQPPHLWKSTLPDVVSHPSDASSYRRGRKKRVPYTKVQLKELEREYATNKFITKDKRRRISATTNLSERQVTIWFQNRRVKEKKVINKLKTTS
Dihydroorotate dehydrogenase (quinone), mitochondrial (Plasmodium falciparum (isolate 3D7)), sequence (Q08210 whole entry, looked up): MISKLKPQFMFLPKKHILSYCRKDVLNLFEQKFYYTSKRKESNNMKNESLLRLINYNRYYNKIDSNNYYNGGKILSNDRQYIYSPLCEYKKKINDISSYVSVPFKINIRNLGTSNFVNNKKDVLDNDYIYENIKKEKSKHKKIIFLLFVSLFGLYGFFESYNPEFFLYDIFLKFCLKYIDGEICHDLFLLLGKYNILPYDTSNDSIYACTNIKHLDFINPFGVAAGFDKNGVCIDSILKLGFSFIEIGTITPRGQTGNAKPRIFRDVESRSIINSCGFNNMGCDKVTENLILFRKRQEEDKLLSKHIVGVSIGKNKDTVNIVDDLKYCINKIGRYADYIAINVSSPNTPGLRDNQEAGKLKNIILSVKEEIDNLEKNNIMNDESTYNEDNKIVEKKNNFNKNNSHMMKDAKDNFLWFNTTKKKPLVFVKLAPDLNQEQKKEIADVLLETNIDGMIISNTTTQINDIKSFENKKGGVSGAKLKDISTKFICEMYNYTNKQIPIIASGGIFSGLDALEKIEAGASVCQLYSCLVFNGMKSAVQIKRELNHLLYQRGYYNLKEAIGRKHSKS
E3 ubiquitin-protein ligase XIAP (Homo sapiens), sequence (P98170 whole entry, looked up, the tested form may be a part): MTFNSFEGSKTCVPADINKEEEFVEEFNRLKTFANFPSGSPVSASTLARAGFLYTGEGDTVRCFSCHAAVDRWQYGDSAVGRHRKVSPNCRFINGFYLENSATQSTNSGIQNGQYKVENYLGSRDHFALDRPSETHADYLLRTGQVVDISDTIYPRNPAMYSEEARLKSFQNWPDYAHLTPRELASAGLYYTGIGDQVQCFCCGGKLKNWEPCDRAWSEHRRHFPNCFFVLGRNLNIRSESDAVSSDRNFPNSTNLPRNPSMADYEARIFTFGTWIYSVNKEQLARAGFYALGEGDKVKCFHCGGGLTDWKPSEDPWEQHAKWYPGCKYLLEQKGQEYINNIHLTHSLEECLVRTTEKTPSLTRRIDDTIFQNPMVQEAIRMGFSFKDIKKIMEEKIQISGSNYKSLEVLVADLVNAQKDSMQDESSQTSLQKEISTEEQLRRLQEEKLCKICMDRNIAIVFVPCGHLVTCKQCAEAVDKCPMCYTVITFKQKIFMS

With `COc1ccc(C(=O)Nc2cccc(CN3C(=O)[C@@]4(O[C@@H](CC(=O)N(CCO)Cc5ccccc5)[C@H]([Si](C)(C)c5ccc(OC)cc5)[C@H]4C)c4ccccc43)c2)cc1`, the z-score in test [1] is -0.0246; in [2], 0.062 (inactive); in [3] it was -2.3 (inactive); in test [5], 0.711 (inactive); in test [6], 0.621 (inactive); in test [7] it was 0.289 (inactive). Further, the z-score in [8] was 0.45 (inactive); in [9], -2.67; in test [13], -2.54; in test [14], -0.674 (inactive); in test [15], -1.43 (inactive); in test [16] it was -0.643 (inactive). In addition, the composite z-score in test [4] was -2.25 (inactive); in [10], -0.0365; in test [11], 1.31 (inactive); in test [12], 0.442.

For `O=C1[C@@]23C=C(Br)[C@H](C[C@@H]2COC3)[C@@]12CO2`, the z-score in [1] was -0.198; in test [2], -0.237 (inactive); in test [3] it was -0.402 (inactive); in test [5], 0.224 (inactive); in test [6], 0.254 (inactive); in test [7], -0.417 (inactive). The z-score is -0.0396 (inactive) in test [8]; -0.373 in test [9]; 2.53 in test [13]; 0.786 (inactive) in test [14]; 0.854 (inactive) in test [15]; 0.352 (inactive) in test [16]. In addition, the composite z-score in test [4] is 0.571 (inactive); in test [10], -0.102; in [11] it was -0.0944 (inactive); in test [12], 0.0556.

On to `COc1ccc([Si](C)(C)[C@@H]2[C@@H](CCn3cc([C@H](O)c4ccccc4)nn3)O[C@]3(C(=O)N(Cc4cccc(N5C(=O)c6cccc7cccc5c67)c4)c4ccccc43)[C@H]2C)cc1`, for which the z-score was -0.167 in test [1]; 1.33 (inactive) in test [2]; -2.01 (inactive) in test [3]; 0.106 (inactive) in test [5]; 2.11 (inactive) in test [6]; -0.494 (inactive) in [7]. Also, the z-score was -0.787 (inactive) in test [8]; -1.19 in test [9]; -2.38 in [13]; -1.19 (inactive) in test [14]; -0.779 (inactive) in [15]; -1.33 (inactive) in test [16]. Also, the composite z-score is 0.736 (inactive) in [4], -0.217 in test [10], 0.368 (inactive) in test [11] and 0.45 in test [12].

Regarding `COC(=O)[C@@]1(Cc2ccc(F)cc2)[C@H]2c3cc(C(=O)N(C)C)n(Cc4c(CO)[nH]cc(C)c4=O)c3C[C@H]2CN1C(=O)c1ccccc1`, the z-score in [1] is -1.03; in [2] it was 0.966 (inactive); in test [3], -1.72 (inactive); in test [5], 1.79 (inactive); in test [6] it was 0.986 (inactive); in [7] it was -0.0892 (inactive). Also, the z-score in test [8] was -1.36 (inactive); in test [9], -0.932; in [13], -1.81; in test [14], -5.02 (inactive); in [15] it was 0.815 (inactive); in test [16], 0.493 (inactive). Also, the composite z-score in [4] is -0.244 (inactive); in test [10] it was 0.0153; in test [11], 0.493 (inactive); in test [12] it was -0.0903.

With `CC(C)[C@H]1NC(=O)[C@@]23C(=O)N[C@@H](Cc4ccccc4)C2[C@H](C)[C@@]2(C)O[C@H]2C3/C=C/CCC/C=C/CNC(=O)[C@H](Cc2ccccc2)NC1=O` (some centres undefined), the z-score in test [1] is -1.15; in [2] it was -1.76 (inactive); in test [3], -0.457 (inactive); in test [5], -0.471 (inactive); in [6] it was -0.201 (inactive); in test [7] it was -0.297 (inactive). The z-score is -0.786 (inactive) in [8]; 0.0125 in test [9]; -1.83 in test [13]; -6.22 (inactive) in [14]; -0.165 (inactive) in test [15]; -0.0036 (inactive) in test [16]. The composite z-score is 0.112 (inactive) in test [4], -0.039 in test [10], 0.621 (inactive) in test [11] and 0.741 in test [12].

On to `Cc1c(NC(=O)/C(C#N)=C/c2ccccc2Cl)c(=O)n(-c2ccccc2)n1C`, for which the z-score is 0.294 in test [1]; -1.08 (inactive) in test [2]; 0.242 (inactive) in [3]; 0.543 (inactive) in test [5]; -0.688 (inactive) in test [6]; 1.17 (inactive) in test [7]. Further, the z-score in test [8] is 1.36 (inactive); in test [9], 0.0753; in test [13], 0.419; in test [14], -1.68 (inactive); in test [15], -0.0018 (inactive); in [16] it was 0.281 (inactive). In addition, the composite z-score in test [4] is -1.73 (inactive); in [10] it was 0.197; in test [11] it was -0.0708 (inactive); in test [12], 0.808.

For `COc1ccc([Si](C)(C)[C@H]2[C@H](CCO)O[C@@]3(C(=O)N(Cc4ccccc4)c4ccc(N5C(=O)c6ccccc6Oc6ccccc65)cc43)[C@@H]2C)cc1`, the z-score in test [1] was -1.6; in test [2] it was 1.09 (inactive); in test [3], -4.24 (inactive); in [5] it was 2.38 (inactive); in test [6], 3.48 (inactive); in test [7] it was 0.0105 (inactive). Besides, the z-score in test [8] is -0.615 (inactive); in [9], -3.34; in [13], -1.75; in [14], -1.76 (inactive); in [15] it was 0.564 (inactive); in test [16], -0.608 (inactive). Further, the composite z-score in test [4] is 0.906 (inactive); in test [10], -0.172; in test [11], 0.823 (inactive); in [12], 0.601.

For the compound `C=CCC(OC(C)=O)[C@@H]1[C@@H](N(Cc2ccc(-c3cccc(C(F)(F)F)c3)o2)C(=O)c2cccc3ccccc23)c2cc(OCCCO)ccc2N1C(=O)Cc1ccc(OC)cc1` (some centres undefined), the z-score was 0.119 in [1]; -1.8 (inactive) in [2]; 0.0814 (inactive) in test [3]; -1.17 (inactive) in test [5]; -0.0592 (inactive) in test [6]; 1.11 (inactive) in test [7]. Besides, the z-score in [8] is 0.721 (inactive); in test [9], -0.189; in [13], -2.43; in test [14], -1.92 (inactive); in [15], -0.48 (inactive); in test [16], 0.0284 (inactive). For the same compound, the composite z-score in test [4] was -0.349 (inactive); in [10], -0.102; in [11], 0.309 (inactive); in test [12] it was 0.456.

Consider `CCN(CC)c1ccc(N2CC=CC34O[C@@H]5/C=C\CCC(C)OC(=O)C5[C@H]3C(=O)N(C(C)CO)[C@@H]4C2=O)cc1` (some centres undefined), for which the z-score in test [1] is 0.958; in test [2] it was -0.893 (inactive); in test [3], 0.259 (inactive); in test [5], -1.28 (inactive); in test [6] it was 0.507 (inactive); in [7], 0.966 (inactive). For the same compound, the z-score in test [8] was 1.39 (inactive); in test [9], 0.0809; in test [13], 0.2; in [14], -5.38 (inactive); in test [15], -0.713 (inactive); in test [16], -0.257 (inactive). Besides, the composite z-score in test [4] was 0.881 (inactive); in test [10], 0.0727; in test [11] it was -0.187 (inactive); in [12], 0.56.
